Experimental data from PubChem BioAssay.
Results filed as inconclusive are left out. The source made the active and inactive calls. Unless noted, no cut-off is given here; in the data, nearly all actives have AC50 up to about 30 µM.

What was measured:
[1] = growth inhibition of DIPG glioma cells, dose response, cell-based, SU-DIPG-XIII, MIPE4.0, CellTiter-Glo, qHTS (AID 1347061; cut-off not given, nearly all actives have AC50 up to about 37 µM;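 note: cells exposed to compound for 48 hours before readout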); details: SU-DIPG-XIII viability, CellTiter-Glo ATP luminescence
[2] = growth inhibition of DIPG glioma cells, dose response, cell-based, JHH-DIPG-1, MIPE4.0, CellTiter-Glo, qHTS (AID 1347062; cut-off not given, nearly all actives have AC50 up to about 27 µM); details: JHH-DIPG-1 viability, CellTiter-Glo ATP luminescence
[3] = growth inhibition of DIPG glioma cells, dose response, cell-based, SU-DIPG-IV, MIPE4.0, CellTiter-Glo, qHTS (AID 1347063); details: SU-DIPG-IV viability, CellTiter-Glo ATP luminescence;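 note: compound exposure lasted 48 hours before the viability readout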
[4] = growth inhibition of DIPG glioma cells, dose response, cell-based, SU-DIPG-XIII, MIPE5.0, CellTiter-Glo, qHTS (AID 1347064; cut-off not given, nearly all actives have AC50 up to about 23 µM); details: SU-DIPG-XIII viability, CellTiter-Glo ATP luminescence
[5] = JHH-DIPG-1 glioma cell viability, MIPE5.0 library, CellTiter-Glo luminescence, qHTS (AID 1347067; cut-off not given, nearly all actives have AC50 up to about 26 µM;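 note: cells exposed to compound for 48 hours before readout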); details: JHH-DIPG-1 glioma viability, CellTiter-Glo ATP luminescence
[6] = SU-DIPG-XXV glioma cell viability, MIPE5.0 library, qHTS (AID 1347068; cut-off not given, nearly all actives have IC50 up to about 30 µM)
[7] = SU-DIPG-VI glioma cell viability, MIPE4.0 library, CellTiter-Glo luminescence, qHTS (AID 1347066); details: CellTiter-Glo ATP luminescence;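 note: cells exposed to compound for 48 hours before readout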

Measured: outcome

O=C(O)c1cc(O)c2c(c1)C(=O)c1cccc(O)c1C2=O
not listed: [7]
inactive: all other assays above

CO/N=C(/C(=O)N[C@@H]1C(=O)N2C(C(=O)O)=C(Cn3ccc(=N)n3CCO)CS[C@H]12)c1csc(N)n1
inactive: [1] | [2] | [3] | [7]

CNc1ccc(C(=O)Oc2cc(ON[N+](=O)N(C)C)c([N+](=O)[O-])cc2C#N)cc1
inactive: [1] | [2] | [3] | [7]
